The record followed here is PMC4336329 (PLoS ONE, 2015).

Out of some 310,000 compounds screened, about 14,000 (4.5%) showed an effect of 50% or more. Effects have a minus sign here. What follows is part of a selection rich in strong results, with near analogues and random picks from the rest.
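Further: peak tail current of the secondary pulse compared with the same well before compound.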

The target of the test is human ether-à-go-go-related gene (hERG) potassium channel (human, UniProt Q12809). The test is described as follows: primary screen, population patch clamp on CHO cells stably expressing hERG; higher = less effect of the substance.
Chain of human ether-à-go-go-related gene (hERG) potassium channel (Q12809 whole entry, looked up): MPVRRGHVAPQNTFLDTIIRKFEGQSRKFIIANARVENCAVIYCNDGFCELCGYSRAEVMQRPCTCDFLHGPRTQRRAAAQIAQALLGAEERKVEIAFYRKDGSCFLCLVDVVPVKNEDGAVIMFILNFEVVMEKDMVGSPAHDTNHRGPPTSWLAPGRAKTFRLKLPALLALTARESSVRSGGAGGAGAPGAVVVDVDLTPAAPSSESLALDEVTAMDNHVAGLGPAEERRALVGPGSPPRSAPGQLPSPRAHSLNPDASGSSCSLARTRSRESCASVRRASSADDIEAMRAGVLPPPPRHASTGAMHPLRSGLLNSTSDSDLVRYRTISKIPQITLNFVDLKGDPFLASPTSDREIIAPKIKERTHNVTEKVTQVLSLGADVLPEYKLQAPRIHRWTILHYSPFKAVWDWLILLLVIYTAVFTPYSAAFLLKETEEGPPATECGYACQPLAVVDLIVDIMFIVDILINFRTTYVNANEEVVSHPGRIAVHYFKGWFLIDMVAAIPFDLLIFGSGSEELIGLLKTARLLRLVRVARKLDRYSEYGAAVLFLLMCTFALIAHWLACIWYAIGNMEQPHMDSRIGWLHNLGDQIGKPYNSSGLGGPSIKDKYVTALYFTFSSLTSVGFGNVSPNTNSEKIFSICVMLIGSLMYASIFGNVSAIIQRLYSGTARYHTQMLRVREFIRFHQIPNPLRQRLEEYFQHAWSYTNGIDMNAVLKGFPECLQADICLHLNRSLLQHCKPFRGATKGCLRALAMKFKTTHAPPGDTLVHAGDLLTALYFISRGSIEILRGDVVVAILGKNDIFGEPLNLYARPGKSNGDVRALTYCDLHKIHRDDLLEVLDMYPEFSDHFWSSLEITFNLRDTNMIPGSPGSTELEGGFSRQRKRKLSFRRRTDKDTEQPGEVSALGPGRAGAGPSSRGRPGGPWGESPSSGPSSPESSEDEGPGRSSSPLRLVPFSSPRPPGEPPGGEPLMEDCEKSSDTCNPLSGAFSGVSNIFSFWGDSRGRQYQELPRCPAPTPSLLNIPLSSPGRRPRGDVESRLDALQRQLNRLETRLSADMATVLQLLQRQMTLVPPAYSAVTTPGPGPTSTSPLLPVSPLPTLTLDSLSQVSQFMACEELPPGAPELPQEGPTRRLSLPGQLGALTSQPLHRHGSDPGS
On to `O=C(O)c1nn(-c2ccccc2)nc1-c1nn(-c2ccccc2)nc1C(=O)O`, for which the “hERG current change (%, negative = inhibition) at 10uM” value is listed as 19.7%.
With `CCCCn1c(SCc2nc3ccccc3s2)nc2ccccc2c1=O`, the “hERG current change (%, negative = inhibition) at 10uM” value is on record as -54.7%.
In the case of `Cc1ccc(C2(CCNS(=O)(=O)c3ccc(C)cc3)CCOC(C(C)C)C2)cc1` (stereo not drawn), the “hERG current change (%, negative = inhibition) at 10uM” value is listed as -53.5%.
For the compound `Cc1ccc(NC(=O)CS(=O)CC(=O)N(C2CCCC2)C(C)C(=O)NC2CCCCC2)cc1` (stereo not drawn), the “hERG current change (%, negative = inhibition) at 10uM” value was -22.5%.
Turning to `O=C(Nc1ccc(Oc2cccnc2)cc1)C1CCN(Cc2ccccc2)CC1`, the “hERG current change (%, negative = inhibition) at 10uM” value was -75.1%.
For `Cc1ccc(-n2nc(C(=O)N3CCN(C)CC3)c3c4ccccc4n(C)c3c2=O)cc1`, the “hERG current change (%, negative = inhibition) at 10uM” value is given as 5.61%.
`O=C(N/N=C/c1ccccc1O)C1CCCC1`: the “hERG current change (%, negative = inhibition) at 10uM” value was 8.05%.
As to `Cc1cc(C(=O)N2CCN(c3ncccn3)CC2)cs1`, the “hERG current change (%, negative = inhibition) at 10uM” value is -15.6%.
Take `CCOC(=O)c1cnc2c(C)c(Cl)ccc2c1NCCCN1CCOCC1`: the “hERG current change (%, negative = inhibition) at 10uM” value was -49.2%.
Consider `COc1ccc2nc(C)cc(Nc3cccc(C(=O)O)c3)c2c1`, for which the “hERG current change (%, negative = inhibition) at 10uM” value is listed as 21.7%.
For `COc1ccc(-c2csc(-c3cccnc3)n2)cc1C` the value was -3.79%; for `COc1cccc(NC(=O)CCc2nc(-c3ccccc3F)no2)c1`, -0.885%; for `Fc1ccccc1OCCCCCCN1CCCC1`, -38.2%.
For the compound `CN(C(=O)c1ccnn1C)C1CCCN(Cc2ccccc2F)C1` (stereo not drawn), the “hERG current change (%, negative = inhibition) at 10uM” value is recorded as 15.2%.
Regarding `CN(C)CCN(C(=O)c1ccc(S(=O)(=O)N(C)C)cc1)c1nc2cc3c(cc2s1)OCCO3.Cl`, the “hERG current change (%, negative = inhibition) at 10uM” value is recorded as -40.7%.
Consider `CCN1CCN(C(=O)/C=C/c2ccc(C)cc2)CC1`, for which the “hERG current change (%, negative = inhibition) at 10uM” value is -23.1%.
Take `CC(C)c1ccc(NC(=O)CN2C(=O)NC3(CCCC3)C2=O)cc1`: the “hERG current change (%, negative = inhibition) at 10uM” value is recorded as 5.63%.
Regarding `O=C(C[n+]1cc(-c2ccccc2)n2c1CCC2)c1cccs1.[Br-]`, the “hERG current change (%, negative = inhibition) at 10uM” value is -3.31%.
Consider `O=C(Nc1ccnn1C1CCN(C(=O)c2ccc(Cl)cc2)CC1)C1CC1`, for which the “hERG current change (%, negative = inhibition) at 10uM” value was -24.2%.
For `Br.CC(C)Cc1ccc(C2=CSC3=NCCN23)cc1`, the “hERG current change (%, negative = inhibition) at 10uM” value was -70.5%.
For `CCN(CC(=O)NCc1ccc(Cl)cc1)C(=O)COc1ccc(C)cc1C` the value was -78.4%; for `O=C1N/C(=N\c2ccccn2)SC1Cc1ccc(Cl)cc1` (stereo not drawn), 4.11%; for `O=C(c1ccco1)N1CCN(c2nnc(-c3ccccc3)c3ccccc23)CC1`, -75.8%.
As to `CC(C)N1CC(O)=C(c2ccccc2)C1=N`, the “hERG current change (%, negative = inhibition) at 10uM” value amounted to -0.355%.
`O=C1CSC(c2ccc(F)cc2)N1c1nc2ccccc2s1` (stereo not drawn): the “hERG current change (%, negative = inhibition) at 10uM” value is reported as -20.8%.
Regarding `O=C(CN1CCOCC1)Nc1ncc(Cc2cccc(Cl)c2)s1`, the “hERG current change (%, negative = inhibition) at 10uM” value is listed as -43%.
Take `S=C1NC[C@H](Cc2cccc3ccccc23)N1CC1CCCCC1`: the “hERG current change (%, negative = inhibition) at 10uM” value was 10.3%.
As to `O=C(O)c1cccc(N2C(=O)c3cc4cccc(Br)c4cc3C2=O)c1`, the “hERG current change (%, negative = inhibition) at 10uM” value is on record as 18.4%.
Regarding `Cc1nn(C(C)C)c(C)c1CN1CCN(Cc2ccsc2)C(CCO)C1` (stereo not drawn), the “hERG current change (%, negative = inhibition) at 10uM” value is listed as 0.518%.
As to `CCCc1cc(=O)oc2cc(C)cc(OCC(=O)NC3CCN(Cc4ccccc4)CC3)c12`, the “hERG current change (%, negative = inhibition) at 10uM” value was found to be -10.3%.
On to `O=c1[nH]c(=O)n(CCc2ccc(F)cc2)c(O)c1C=NCCCn1ccnc1`, for which the “hERG current change (%, negative = inhibition) at 10uM” value was -3.22%.
For `CCOc1ccc(C(=O)C2CCN(C(=O)c3ccccc3C(=O)O)CC2)cc1`, the “hERG current change (%, negative = inhibition) at 10uM” value is -5.42%.
Regarding `CC(C)c1cc(=O)n2[nH]c(SCc3ccccc3Cl)nc2n1`, the “hERG current change (%, negative = inhibition) at 10uM” value was 23.7%.
Then `O=C(CCNC(=O)c1ccc([N+](=O)[O-])cc1)NCCc1ccccc1`, with -27.8%; and `CCn1c(/C=C/N(C(C)=O)c2ccccc2)[n+](CCCS(=O)(=O)[O-])c2cc(Cl)c(Cl)cc21`, with 19.9%.
For `CCCCc1cc(=O)oc2cc(OCC(=O)NCC3CCC(C(=O)O)CC3)ccc12` (stereo not drawn) the value was 18%; for `C#C[C@]1(O)CCC2C3CCC4=Cc5oncc5CC4(C)C3CCC21C` (stereo partly drawn), -3.2%.
`O=C(c1cc2ccccc2cc1O)N1CCN(c2ccc([N+](=O)[O-])cc2)CC1`: the “hERG current change (%, negative = inhibition) at 10uM” value is -40.3%.
Consider `Cc1ccccc1C(=O)N1CCC(C(=O)N(C)CCOc2ccccc2)CC1`, for which the “hERG current change (%, negative = inhibition) at 10uM” value stood at 9.06%.
